# Experimental data published in PubChem BioAssay (NCATS).
# Where “and” joins values, the source holds several entries; their conditions need not be identical. Equal values may be shown once. A number with no mark means an inactive call. Records with an inconclusive call do not appear. Where a call stands in place of a potency, no number is given. Calls of active or inactive are those of the source. Unless noted, calls come from the whole dose curve; as a rule, active = well fitted curve in the direction sought with a large enough effect; inconclusive = small, poorly fitted or top-dose-only effect, or another doubt; inactive = no such curve, though single readings can be large; an effect the other way counts as inactive or inconclusive.
# Legend:
# [1] = molecular target: Glucocorticoid receptor (Homo sapiens) (UniProt P04150); test: GR-GFP Redistribution (AID 450;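 active = compounds whose dose series gives a full or clear partial fitted curve of increased nuclear translocation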; note: potency is the fitted concentration of half-maximal effect); details: U2OS GR-GFP nuclear translocation, laser cytometry, 2 h
# Sequence of Glucocorticoid receptor (Homo sapiens) (P04150 whole entry, looked up): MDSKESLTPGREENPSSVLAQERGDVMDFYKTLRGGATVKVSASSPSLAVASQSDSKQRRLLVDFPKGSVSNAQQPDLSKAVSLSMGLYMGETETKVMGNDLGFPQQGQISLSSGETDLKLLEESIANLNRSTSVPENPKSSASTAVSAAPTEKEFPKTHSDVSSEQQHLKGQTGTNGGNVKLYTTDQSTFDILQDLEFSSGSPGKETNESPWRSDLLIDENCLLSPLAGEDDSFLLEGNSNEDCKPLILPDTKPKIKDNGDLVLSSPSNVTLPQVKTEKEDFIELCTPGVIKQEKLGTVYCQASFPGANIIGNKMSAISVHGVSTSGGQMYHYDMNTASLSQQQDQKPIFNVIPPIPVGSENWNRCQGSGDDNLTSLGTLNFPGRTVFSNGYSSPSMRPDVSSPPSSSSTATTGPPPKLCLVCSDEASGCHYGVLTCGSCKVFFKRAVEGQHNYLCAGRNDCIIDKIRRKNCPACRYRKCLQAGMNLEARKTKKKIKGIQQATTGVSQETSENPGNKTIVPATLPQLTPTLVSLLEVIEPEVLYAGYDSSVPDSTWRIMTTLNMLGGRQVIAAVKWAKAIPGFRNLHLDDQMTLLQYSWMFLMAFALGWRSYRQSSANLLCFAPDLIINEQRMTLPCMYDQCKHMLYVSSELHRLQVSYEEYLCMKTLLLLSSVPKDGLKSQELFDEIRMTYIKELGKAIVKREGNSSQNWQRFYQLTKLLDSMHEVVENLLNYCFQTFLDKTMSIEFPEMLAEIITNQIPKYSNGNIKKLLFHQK
# [2] = S16 Schwann cell viability assay (CellTiter-Glo assay) (AID 624031); details: S16 rat Schwann cells viability, 24 h; series mostly up to 25.7 µM;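 note: native untransfected S16 rat Schwann cells; cellular ATP luminescence as a viability measure; nearly all actives have a fitted effect of over 70% in size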
# Summary of the method: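 Rat S16 Schwann cells without reporter constructs received compound or DMSO for 24 h at 37 °C under 5% CO2. Cellular ATP was then quantified by CellTiter-Glo luminescence, with vehicle wells defined as 0% activity and cell-free wells as reference.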
# CP250 = test: qHTS profiling for inhibitors of Plasmodium falciparum proliferation (AID 504749); note: nearly all actives have a fitted effect of over 60% in size; note: potency is the fitted concentration of half-maximal effect; details: P. falciparum in erythrocytes, SYBR Green DNA, 72 h; series mostly up to 12.8 µM
# Summary of the method: (§1)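 Each compound contacts P. falciparum-infected red blood cells for 72 h at 37 C; lysis buffer (Tris, EDTA, saponin, Triton X, SYBR Green I) is added and fluorescence measured next morning; values normalized to controls.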
# DIV17 = test: as above; details: P. falciparum in erythrocytes, SYBR Green DNA, 72 h; series mostly up to 12.8 µM
# Summary of the method: as §1
# HB3 = test: as above; details: P. falciparum in erythrocytes, SYBR Green DNA, 72 h; series mostly up to 12.8 µM
# Summary of the method: as §1
# ATS189 = test: as above; details: P. falciparum in erythrocytes, SYBR Green DNA, 72 h; series mostly up to 12.8 µM
# Summary of the method: as §1
# ATS95 = test: as above; details: P. falciparum in erythrocytes, SYBR Green DNA, 72 h; series mostly up to 12.8 µM
# Summary of the method: as §1
# CP260 = test: as above; details: P. falciparum in erythrocytes, SYBR Green DNA, 72 h; series mostly up to 12.8 µM
# Summary of the method: as §1
# CP266 = test: as above; details: P. falciparum in erythrocytes, SYBR Green DNA, 72 h; series mostly up to 12.8 µM
# Summary of the method: as §1
# GB4 = test: as above; details: P. falciparum in erythrocytes, SYBR Green DNA, 72 h; series mostly up to 12.8 µM
# Summary of the method: as §1
# P93_24 = test: as above; details: P. falciparum in erythrocytes, SYBR Green DNA, 72 h; series mostly up to 12.8 µM
# Summary of the method: as §1
# P94_40 = test: as above; details: P. falciparum in erythrocytes, SYBR Green DNA, 72 h; series mostly up to 12.8 µM
# Summary of the method: as §1
# TAB109 = test: as above; details: P. falciparum in erythrocytes, SYBR Green DNA, 72 h; series mostly up to 12.8 µM
# Summary of the method: as §1
# TAB165 = test: as above; details: P. falciparum in erythrocytes, SYBR Green DNA, 72 h; series mostly up to 12.8 µM
# Summary of the method: as §1
# CP194 = test: as above; details: P. falciparum in erythrocytes, SYBR Green DNA, 72 h; series mostly up to 12.8 µM
# Summary of the method: as §1
# CP201 = test: as above; details: P. falciparum in erythrocytes, SYBR Green DNA, 72 h; series mostly up to 12.8 µM
# Summary of the method: as §1
# CP237 = test: as above; details: P. falciparum in erythrocytes, SYBR Green DNA, 72 h; series mostly up to 12.8 µM
# Summary of the method: as §1
# CP286 = test: as above; details: P. falciparum in erythrocytes, SYBR Green DNA, 72 h; series mostly up to 12.8 µM
# Summary of the method: as §1
# CP315 = test: as above; details: P. falciparum in erythrocytes, SYBR Green DNA, 72 h; series mostly up to 12.8 µM
# Summary of the method: as §1
# PAD = test: as above; details: P. falciparum in erythrocytes, SYBR Green DNA, 72 h; series mostly up to 12.8 µM
# Summary of the method: as §1
smiles,measurement,setting,value
NC[C@@H]1O[C@H](O[C@@H]2[C@H](O[C@@H]3O[C@H](CO)[C@@H](COC[C@H]4O[C@@H](CN)[C@@H](O)[C@@H](O)[C@@H]4N)[C@@H]3O)[C@@H](O)[C@@H](N)C[C@H]2N)[C@@H](N)[C@H](O)[C@@H]1O,Potency,[1],> 20.6 µM
O=C(O)[C@@H]1[C@@H]2C[C@H]3c4[nH]c5ccccc5c4CCN3C[C@@H]2CC[C@@H]1O,Potency,[1],> 20.6 µM and > 46 µM
same,outcome,[2],inactive
same,Potency,CP250,inactive
same,Potency,DIV17,5.73 µM (active)
same,Potency,HB3,inactive
C[C@@H]1C[C@H](OC(=O)[C@@H](O)c2ccccc2)CC(C)(C)N1C,Potency,[1],> 20.6 µM
CC1(C)O[C@H]2C[C@@H]3[C@H]4CCC5=CC(=O)CC[C@@]5(C)[C@]4(F)[C@@H](O)C[C@@]3(C)[C@@]2(C(=O)CCl)O1,outcome,[2],inactive
same,Potency,ATS189,3.55 µM (active)
same,Potency,ATS95,1.58 µM (active)
same,Potency,CP250,3.98 µM (active)
same,Potency,CP260,3.16 µM (active)
same,Potency,CP266,inactive
same,Potency,DIV17,6.42 µM (active)
same,Potency,GB4,5.73 µM (active)
same,Potency,P93_24,3.55 µM (active)
same,Potency,P94_40,3.16 µM (active)
same,Potency,TAB109,1.41 µM (active)
same,Potency,TAB165,3.16 µM (active)
C=Cc1c(C)c2cc3nc(cc4[nH]c(cc5nc(cc1[nH]2)C(C)=C5CCC(=O)O)c(CCC(=O)OC)c4C)[C@@]1(C)C3=CC=C(C(=O)OC)[C@H]1C(=O)OC (tested in a mixture with another compound),Potency,[1],> 20.6 µM
same,outcome,[2],inactive
same,Potency,ATS189,7.08 µM (active)
same,Potency,ATS95,7.94 µM (active)
same,Potency,CP194,inactive
same,Potency,CP201,inactive
same,Potency,CP237,5.01 µM (active)
same,Potency,CP250,10 µM (active)
same,Potency,CP260,2.51 µM (active)
same,Potency,CP266,inactive
same,Potency,CP286,4.47 µM (active)
same,Potency,CP315,inactive
same,Potency,DIV17,7.57 µM (active)
same,Potency,GB4,12 µM (active)
same,Potency,HB3,4.47 µM (active)
same,Potency,P93_24,8.91 µM (active)
same,Potency,P94_40,3.55 µM (active)
same,Potency,PAD,1.41 µM (active)
same,Potency,TAB109,5.01 µM (active)
same,Potency,TAB165,6.31 µM (active)
CO[C@]1(NC(=O)[C@H](C(=O)O)c2ccc(O)cc2)C(=O)N2C(C(=O)O)=C(CSc3nnnn3C)CO[C@H]21,Potency,[1],> 20.6 µM
same,outcome,[2],inactive
same,Potency,ATS189,inactive
same,Potency,ATS95,inactive
same,Potency,CP194,inactive
same,Potency,CP201,inactive
same,Potency,CP237,inactive
same,Potency,CP250,inactive
same,Potency,CP260,inactive
same,Potency,CP266,inactive
same,Potency,CP286,inactive
same,Potency,DIV17,inactive
same,Potency,GB4,inactive
same,Potency,HB3,inactive
same,Potency,P93_24,inactive
same,Potency,P94_40,inactive
same,Potency,PAD,inactive
same,Potency,TAB109,inactive
same,Potency,TAB165,inactive
C[C@@H](Cc1cccc(C(F)(F)F)c1)NCCOC(=O)c1ccccc1,Potency,[1],> 20.6 µM
Cc1nccn1C[C@@H]1CCc2c(c3ccccc3n2C)C1=O,Potency,[1],> 20.6 µM
Cc1onc(-c2c(F)cccc2Cl)c1C(=O)N[C@H]1C(=O)N2[C@H]1SC(C)(C)[C@H]2C(=O)O,Potency,[1],> 20.6 µM
CCN(CC)[C@@H](C)CN1c2ccccc2Sc2ccccc21,Potency,[1],> 20.6 µM
same,outcome,[2],inactive
same,Potency,CP266,inactive
same,Potency,CP315,inactive
same,Potency,GB4,5.73 µM (active)
same,Potency,HB3,inactive
same,Potency,PAD,inactive
CC=C(/C(=C/C)c1ccc(O)cc1)c1ccc(O)cc1,Potency,[1],> 20.6 µM
same,outcome,[2],inactive
same,Potency,ATS189,inactive
same,Potency,ATS95,inactive
same,Potency,CP194,inactive
same,Potency,CP201,inactive
same,Potency,CP237,inactive
same,Potency,CP250,inactive
same,Potency,CP260,inactive
same,Potency,CP266,inactive
same,Potency,CP286,inactive
same,Potency,CP315,inactive
same,Potency,DIV17,inactive
same,Potency,GB4,inactive
same,Potency,HB3,inactive
same,Potency,P93_24,inactive
same,Potency,P94_40,inactive
same,Potency,PAD,inactive
same,Potency,TAB109,inactive
same,Potency,TAB165,inactive
Nc1c(O)cccc1C(=O)C[C@@H](N)C(=O)O,Potency,[1],> 20.6 µM
C=C(C)[C@H]1CC[C@]2(C(=O)O)CC[C@]3(C)[C@@H](CC[C@H]4[C@@]5(C)CC[C@@H](O)C(C)(C)[C@@H]5CC[C@@]43C)[C@H]12,Potency,[1],> 20.6 µM
C1CCC(C(C[C@@H]2CCCCN2)C2CCCCC2)CC1,Potency,[1],> 20.6 µM
C[C@H]1CC[C@@H]2[C@@H](C)[C@H]3[C@H](C[C@H]4[C@@H]5CC=C6C[C@@H](O[C@]7(O[C@H]8O[C@@H](C)[C@@H](O)[C@@H](O)[C@@H]8O)C[C@@H](O[C@@H]8O[C@H](CO)[C@@H](O)[C@H](O)[C@@H]8O)[C@@H](O)[C@H](CO)O7)CC[C@]6(C)[C@H]5CC[C@@]34C)N2C1,Potency,[1],> 20.6 µM
CO[C@]1(NC(=O)C2SC(=C(C(N)=O)C(=O)O)S2)C(=O)N2C(C(=O)O)=C(CSc3nnnn3C)CS[C@H]21 (some centres not stated),outcome,[2],inactive
same,Potency,ATS189,inactive
same,Potency,ATS95,inactive
same,Potency,CP194,inactive
same,Potency,CP201,inactive
same,Potency,CP237,inactive
same,Potency,CP250,inactive
same,Potency,CP260,inactive
same,Potency,CP266,inactive
same,Potency,CP286,inactive
same,Potency,CP315,inactive
same,Potency,DIV17,inactive
same,Potency,GB4,inactive
same,Potency,HB3,inactive
same,Potency,P94_40,inactive
same,Potency,PAD,inactive
same,Potency,TAB109,inactive
same,Potency,TAB165,inactive
O=C(OC[C@@H](O)CO)c1ccccc1Nc1ccnc2cc(Cl)ccc12,outcome,[2],inactive
same,Potency,ATS189,inactive
same,Potency,ATS95,inactive
same,Potency,CP194,inactive
same,Potency,CP201,inactive
same,Potency,CP237,inactive
same,Potency,CP250,inactive
same,Potency,CP260,inactive
same,Potency,CP266,inactive
same,Potency,CP315,inactive
same,Potency,HB3,inactive
same,Potency,P93_24,inactive
same,Potency,P94_40,inactive
same,Potency,TAB109,inactive
same,Potency,TAB165,inactive
O=C(Nc1ccccc1)OC[C@H](CN1CCCCC1)OC(=O)Nc1ccccc1,Potency,[1],> 20.6 µM
same,outcome,[2],inactive
same,Potency,ATS189,inactive
same,Potency,ATS95,inactive
same,Potency,CP194,inactive
same,Potency,CP201,inactive
same,Potency,CP250,inactive
same,Potency,CP260,inactive
same,Potency,CP266,inactive
same,Potency,CP286,inactive
same,Potency,CP315,inactive
same,Potency,DIV17,inactive
same,Potency,GB4,inactive
same,Potency,HB3,inactive
same,Potency,P93_24,inactive
same,Potency,P94_40,inactive
same,Potency,PAD,inactive
same,Potency,TAB109,inactive
same,Potency,TAB165,inactive
C[C@@H](C(=O)O)c1ccc(C(=O)c2ccccc2)s1,outcome,[2],inactive
same,Potency,ATS189,inactive
same,Potency,ATS95,inactive
same,Potency,CP194,inactive
same,Potency,CP201,inactive
same,Potency,CP237,inactive
same,Potency,CP250,inactive
same,Potency,CP260,inactive
same,Potency,CP286,inactive
same,Potency,CP315,inactive
same,Potency,DIV17,inactive
same,Potency,GB4,inactive
same,Potency,HB3,inactive
same,Potency,P93_24,inactive
same,Potency,P94_40,inactive
same,Potency,PAD,inactive
same,Potency,TAB109,inactive
same,Potency,TAB165,inactive
